Results as given in publication PMC6792352, “Limited Chemical Structural Diversity Found to Modulate Thyroid Hormone Receptor in the Tox21 Chemical Library” (Environmental Health Perspectives, 2019).
Where a name gives a salt, the structure may show the parent alone.

Tested on: thyroid hormone receptor (endogenous TRα and TRβ)
Design: species or system GH3-TRE-Luc (rat pituitary); GH3-TRE-Luc luciferase reporter, antagonist mode against 1 nM T3, loss of signal, qHTS
Details: read-out: Average AC50 (uM) GH3-TRE-Antag, antagonist mode, 1 nM T3, no GH3 cytotoxicity hit

Row | Compound | AC50 [µM]
1 | O=C(CCCN1CCC(C(=O)c2ccc(F)cc2)CC1)c1ccc(F)cc1 [Lenperone] | 44.5
2 | NC1CCN(c2nc3c(cc2F)c(=O)c(C(=O)O)cn3-c2ccc(F)cc2F)C1 (stereo not shown) [Tosufloxacin toluenesulfonic acid] | 21.1
3 | c1ccc2c(c1)CCc1ccccc1N2 [10,11-Dihydro-5H-dibenz[b,f]azepine] | 40.6
4 | Cc1c(Cl)cccc1Nc1ccccc1C(=O)O [Tolfenamic acid] | 12.5
5 | CC(C)(c1ccc(O)cc1)c1ccc(O)cc1 [BPA, bisphenol A] | 66.6
6 | O=C1c2ccccc2C(=O)C1(O)O [Ninhydrin] | 80
7 | CC(C)NC(=O)N1CC(=O)N(c2cc(Cl)cc(Cl)c2)C1=O [Iprodione] | 59.3
8 | Nc1ccc(C(=O)Oc2ccccc2)c(O)c1 [Phenyl 4-aminosalicylate] | 49.5
9 | CC#Cc1cc(C)nc(Nc2ccccc2)n1 [Mepanipyrim] | 64.8
10 | CCOC(=O)CS [Acetic acid,mercapto-,ethylester] | 73.6
11 | CCCCCCC[N+](CC)(CC)CCCCc1ccc(Cl)cc1 [Clofilium tosylate] | 16.3
12 | O=C1CCCCCCCCCCCC(=O)OCCO1 [1,4-Dioxacycloheptadecane-5,17-dione] | 47.7
13 | O=C(O)c1cccc(-c2noc(-c3ccccc3F)n2)c1 [Ataluren] | 10.8
14 | N=C(N)NC(=N)NCCc1ccccc1 [Phenformin hydrochloride] | > 20
15 | CC/C=C(\C(=O)N[C@@H]1C(=O)N2C(C(=O)OCOC(=O)C(C)(C)C)=C(COC(N)=O)CS[C@H]12)c1csc(N)n1 [Cefcapene pivoxil hydrochloride] | 49.5
16 | Cc1cccc(Nc2ccccc2C(=O)O)c1C [Mefenamic acid] | 27.4
17 | C=CCCCCCCCCC=O [Undec-10-enal] | 75.3
18 | CC(=O)OCC(=O)[C@H]1CC[C@H]2[C@@H]3CCC4=CC(=O)CC[C@]4(C)[C@H]3CC[C@]12C [Deoxycorticosterone acetate] | 25.2
19 | CC1(C)NC(=O)N(c2ccc([N+](=O)[O-])c(C(F)(F)F)c2)C1=O [Nilutamide] | 38.5

Row | Compound | AC50 [µM]
20 | Clc1cc(Cl)c2c(c1)N=C1CCCCCN1C2 [1,3-dichloro-6,7,8,9,10,12-hexahydroazepino[2,1-b]quinazoline hydrochloride (1:1)] | 40.1
21 | CCOC(=O)NCCOc1ccc(Oc2ccccc2)cc1 [Fenoxycarb] | 75.9
22 | CCCCOc1ccc(OCCCN2CCOCC2)cc1 [Pramoxine hydrochloride] | 12.8
23 | O=c1oc2ccccc2c(O)c1C1CCCc2ccccc21 (stereo not shown) [Coumatetralyl] | > 90
24 | C=C/C(C)=C/C/C=C(\C)CCC=C(C)C [alpha-Farnesene] | 44.9
25 | CCCCC(CC)COC(=O)C(C#N)=C(c1ccccc1)c1ccccc1 (stereo not shown) [2-Ethylhexyl-2-cyano-3,3-diphenylacrylate] | 31
26 | O=C(O)Cc1ccccc1Nc1c(Cl)cccc1Cl [Diclofenac sodium] | > 50
27 | CCC(C)COC(=O)CC(C)C (stereo not shown) [2-Methylbutyl isovalerate] | 71.8
28 | O=C(N/N=C/c1ccccc1O)c1ccncc1 [Salinazid] | 20.5
29 | OCCN(CCO)c1nc(N2CCCCC2)c2nc(N(CCO)CCO)nc(N3CCCCC3)c2n1 [Dipyridamole] | 24.3
30 | COc1cccc(N(C)C(=S)Oc2ccc3c(c2)CCCC3)n1 [Liranaftate] | 39.9
31 | Cc1cc(-n2c(=O)[nH]c(=O)n(C)c2=O)ccc1Oc1ccc(S(=O)(=O)C(F)(F)F)cc1 [Toltrazuril sulfone] | 51.6
32 | CCCN(CCC)S(=O)(=O)c1ccc(C(=O)O)cc1 [Probenecid] | 4.15
33 | Cc1occc1SSc1ccoc1C [Bis(2-methyl-3-furyl)disulfide] | 65.9
34 | O=C1/C(=C/c2cccs2)CCC/C1=C\c1cccs1 [Tenylidone] | 46.5
35 | CC(=O)CC/C=C(\C)CC/C=C(\C)CC/C=C(\C)CCC=C(C)C [Teprenone] | 33.9
36 | COc1ccc(O)cc1 [4-Methoxyphenol] | > 50
37 | CCCCNC(=O)n1c(NC(=O)OC)nc2ccccc21 [Benomyl] | 8.81

Same assay, conditions: read-out: Average AC50 (uM) GH3-TRE-Antag, antagonist mode, 1 nM T3, no GH3 cytotoxicity hit, Average AC50 (uM) GH3-TRE-Antag, 24 h

Row | Compound | AC50 [µM]
38 | CCCCCCn1cc[n+](C)c1 [1-Hexyl-3-methylimidazolium chloride] | 65.3
39 | N=C(N)NC(=O)c1nc(Cl)c(N)nc1N [Amiloride] | 16.4
40 | CCCCCC[n+]1ccccc1 [1-Hexylpyridinium bromide] | 62.1
